Compound activity as filed in PubChem BioAssay.
tim10-1 inh – growth inhibitors of tim10-1 mutant yeast. S. cerevisiae tim10-1 ts strain growth, BacTiter-Glo, 24 h. inhibition, % at 20 µM. 330,000 tested, 2.2% active;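 active = inhibition of at least 40%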;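 also: mutant grown at 25 °C; 0% = DMSO wells with yeast and 100% = wells holding no yeast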
TIM10 inh – TIM10 yeast growth inhibition; S. cerevisiae TIM10 strain growth, BacTiter-Glo luminescence, 24 h; inhibition, % at 10 µM; 330,000 tested, 1.4% active; AID 463195;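 active = inhibition of 40% or more at the single tested concentration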;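 also: wild-type TIM10 isogenic control strain grown at permissive 25 °C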
PfHsp90 yeast 2 – inhibits growth of yeast expressing Plasmodium falciparum Hsp90; 310,000 tested, 0.32% active; AID 504621; inhibition, % at 9.4 µM; S. cerevisiae expressing PfHsp90, BacTiter-Glo ATP, 48 h; yeast lacking PDR1 and PDR3 efflux regulators;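 active = every replicate shows inhibition above about 80%, whatever the replicate mean, limit read from the data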;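 also: 0% = DMSO neutral controls and 100% = 20 µM radicicol positive controls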
Rce1 inh – yeast Ras-converting enzyme inhibition. yeast membranes, quenched prenylated peptide cleavage fluorescence. calls only. Q03530. 290,000 tested, 0.27% active. AID 2563;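 active = fall in fluorescence gain of 50% or more versus controls, with final raw signal at or below 3038400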;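 also: plate controls were neutral control wells for no effect and wells lacking membranes for full effect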
Target sequence (Q03530 whole entry, looked up): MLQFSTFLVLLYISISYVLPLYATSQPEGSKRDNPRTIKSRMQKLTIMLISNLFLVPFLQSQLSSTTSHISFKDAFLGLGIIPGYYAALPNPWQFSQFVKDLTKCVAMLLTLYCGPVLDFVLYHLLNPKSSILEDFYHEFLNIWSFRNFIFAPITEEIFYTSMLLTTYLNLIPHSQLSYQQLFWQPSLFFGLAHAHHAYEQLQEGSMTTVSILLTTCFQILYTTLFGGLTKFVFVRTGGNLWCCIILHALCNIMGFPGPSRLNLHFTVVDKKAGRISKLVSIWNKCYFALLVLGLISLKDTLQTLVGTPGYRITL
tim23-1 inh – growth inhibitors of tim23-1 mutant yeast; AID 463212; 330,000 tested, 1.3% active; S. cerevisiae tim23-1 growth, BacTiter-Glo luminescence, 24 h; inhibition, % at 20 µM;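 active = growth inhibition of the mutant yeast at or above 50%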;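 also: temperature-sensitive mutant grown at 25 °C; plate controls were DMSO-treated mutant yeast for no effect and medium wells lacking yeast for full effect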
* marks the source's active call; other numbers are inactive results; i = inactive; u = inconclusive; x = not tested or not shown; + = active, no number. Shown are actives, neighbours in structure and some others; about 3.7% of the full set was active somewhere.

SMILES	tim10-1 inh	TIM10 inh	PfHsp90 yeast 2	Rce1 inh	tim23-1 inh
Nc1ccc(-c2nc3ccccc3[nH]2)cc1	-29.0	9.3	19.0	u	-18.7
CCOc1ccc2[nH]c3c(N4CCc5ccccc5C4)ncnc3c2c1	17.5	37.8	x	+	45.3
CCSCCOC(=O)C1=C(C)NC(=O)NC1c1ccccc1 (configuration not stated)	-4.2	-0.7	3.7	+	-8.2
O=C1C=C(c2cccs2)C[C@H](c2ccccc2)[C@H]1n1nnc([N+](=O)[O-])n1	-38.4	8.3	92.4*	i	-63.9
C(C#CCCCCCCCCC[n+]1ccccc1)#CCCCCCCCCC[n+]1ccccc1	x	x	121.5*	i	x
CCOC(=O)c1cnc2ccc(C)cc2c1Sc1ccccc1C(=O)OC	23.7	-6.9	-12.8	i	27.6
COc1cc(OC)c2c(=O)cc(-c3ccccc3)oc2c1	9.9	-17.3	3.5	i	8.9
O=c1cc(O)c2ccccc2n1Cc1ccccc1F	17.7	14.2	-9.2	i	23.7
CCOc1ccc(C2=NNC(c3cccs3)=Nc3ccc(OC)cc32)cc1OCC	12.3	33.2	-29.3	i	0.4
Cc1nc(Nc2ccncc2)c2oc3ccccc3c2n1	6.8	-4.2	13.4	i	0.5
O=C1C=CC2(O[C@H](c3ccccc3)[C@@H](c3ccccc3)O2)[C@H](Sc2ccccc2O)C1	x	x	113.2*	x	x
CC(=O)/C(=N\Nc1ccccc1Cl)Sc1nnc(-c2ccccc2)n1-c1ccccc1	13.4	22.0	15.6	i	10.8
COc1ccc(C2CC(c3ccc(Br)cc3)=NN2C(=O)CSC2=NN3CCCC(=O)N=C3S2)cc1 (configuration not stated)	36.2	30.5	-10.8	i	37.3
NC(=O)CC(NC(=O)c1ccccc1)c1ccc(N2CCN(c3ccccc3)CC2)c([N+](=O)[O-])c1 (configuration not stated)	-12.8	-2.2	4.5	i	-10.7
CCOCCCn1c(=S)[nH]c2cc(C(=O)NCCc3ccccc3)ccc2c1=O	6.2	-14.2	-9.8	i	-0.1
COc1cccc(NC(=O)Nc2cccn(Cc3ccc(C)cc3)c2=O)c1	21.5	7.8	-24.9	+	7.8
COc1ccc(NC(=O)C(Cl)=C(Cl)Cl)cn1	-37.0	-16.5	13.6	i	-21.4
CCn1nnnc1SCC(=O)Nc1nc(C)c(C)s1	-2.0	-12.1	-37.2	+	-2.7
FC(F)(F)c1ccccc1-n1ccnc1	3.8	-2.5	17.3	x	10.8
O=C(O)c1cccc2c1-c1ccc(Cl)cc1C2=O	x	x	-40.2	x	x
CN(C)S(=O)(=O)c1cccc(NC(=O)COC(=O)COc2ccccc2[N+](=O)[O-])c1	-4.4	-0.6	x	i	13.4
NC(=O)N/N=C/c1c(O)ccc2oc3c(c12)CCCC3	12.5	18.7	-23.1	i	2.4
COc1cc(NC(=O)COC(=O)CNC(=O)C23CC4CC(CC(C4)C2)C3)cc(OC)c1	1.5	-7.5	-42.1	x	23.4
O=C(O)Cn1c(O)c(C2=c3ccccc3=NC2=O)sc1=O	12.0	-12.3	-18.4	i	6.2
O=S(=O)(NC1CCCCCC1)c1ccc(Br)s1	28.1	4.9	87.5*	i	12.5
SMILES	tim10-1 inh	TIM10 inh	PfHsp90 yeast 2	Rce1 inh	tim23-1 inh
O=C(CSc1nnc(Cc2ccccc2)c(=O)[nH]1)Nc1ccccc1	6.0	0.5	-15.5	i	4.3
CC(Oc1ccc2c3c(c(=O)oc2c1)CCCC3)C(=O)NC1CC(C)(C)NC(C)(C)C1 (configuration not stated)	8.0	-0.9	-6.1	+	9.0
O=S(=O)(O)c1cc2oc(-c3ccccc3)nc2c2ccccc12	8.2	1.3	-7.2	+	16.0
Cc1noc(C)c1COc1ccccc1C(=O)N(C)Cc1ccc(F)cc1	20.9	15.5	x	x	18.4
COC(=O)c1ccc(NC(=O)c2cn(-c3ccccc3)nc2-c2ccncc2)cc1	-23.9	-23.7	89.2*	i	-20.1
Cc1ccc(-c2onc3ccc(C(=O)/C=C/N(C)C)cc23)cc1	35.7	22.3	119.3*	i	26.6
Cc1ccc(C(=O)c2c[nH]c(C(=O)NCc3cccnc3)c2)cc1	-8.8	-1.7	1.8	i	6.5
Cc1ccc(C(CC(=O)N2CCNCC2)c2ccccc2)c(O)c1C (configuration not stated)	-3.5	9.4	3.4	i	10.4
Cc1ccc(O)c(-c2cc(-c3cccc(Br)c3)n[nH]2)c1	-62.2	32.9	105.0*	i	5.3
CCOCc1cc(C)[nH]c(=O)c1C#N	-17.3	-14.6	-7.3	+	-8.9
O=C(CNC(=O)c1ccc(Br)o1)NNC(=O)c1n[nH]c(=O)c2ccccc12	3.3	6.8	x	x	-2.0
COc1ccc(CC(=O)OCC(=O)Nc2ccc(Br)cc2)cc1	8.5	-3.6	16.2	+	-5.8
COc1ccc2c(c1)[C@H]1[C@H](CO2)[C@H](c2ccccc2)[C@]2(C)C(=O)Nc3ccc(Br)cc3C(=O)N12	18.9	34.4	+	x	42.0
COc1ccc(Cl)cc1Nc1nc(C)nc2c1oc1ccccc12	17.2	38.4	-18.8	+	20.9
O=C(NCCS(=O)(=O)N1CCN(c2ccccc2F)CC1)c1c(F)cccc1F	4.5	-2.7	x	i	6.6
CN(C(=O)CSc1nnc(-c2ccc(Cl)cc2)n1CC1CCCO1)C1CCS(=O)(=O)C1 (configuration not stated)	4.0	11.9	-34.8	i	-1.3
CCN(CC)C1Oc2cc3c(cc2C(c2cc(OC)c(OC)c(OC)c2)C1C)OCO3 (configuration not stated)	x	x	-19.5	x	x
Oc1csc(Cc2nc(-c3ccc(-c4ccccc4)cc3)cs2)n1	21.5	11.9	-18.8	i	7.3
COC(=O)Cc1c(C)c2ccc(OCc3nn[nH]n3)c(C)c2oc1=O	5.5	-25.1	0.2	+	-6.5
C=CCn1c(C)cc(C(=O)CSc2nc3ccccc3c(=O)[nH]2)c1C	-35.3	-63.9	100.0*	x	-49.7
O=C(O)C1Sc2[nH]c(=O)sc2C2c3ccc(O)cc3OC(=O)C12 (configuration not stated)	16.5	13.3	13.5	+	4.8
COc1ccccc1NC(=O)c1ccc(NC(=O)CSc2n[nH]c(N)n2)cc1	13.2	4.2	-7.4	i	10.2
CCN(CC)CCn1c2ccccc2c2cnc(N=CN(C)C)c(C#N)c21	13.2	36.4	-22.7	+	30.1
Nc1c(Cl)ncnc1Nc1ccc(C(=O)O)cc1	x	x	4.5	x	x
NS(=O)(=O)c1ccc(NC(=S)Nc2cc(Cl)c(Cl)cc2Cl)cc1	16.8	9.3	21.9	i	18.3
Oc1c(C(Nc2ccccn2)c2cccnc2)cc(Cl)c2cccnc12 (configuration not stated)	19.9	33.3	103.0*	i	49.0
Cc1cccc(OCCCN2C(=O)C(=O)c3cc(C)ccc32)c1	15.7	15.9	-46.7	+	40.6
CCNC(=S)N/N=C/c1cn(Cc2ccccc2F)c2ccccc12	13.6	30.5	-48.3	i	18.0
CC1CCN(C(=O)CSc2nnc(CSc3ncccn3)n2C)CC1	9.8	-2.7	x	i	-6.1
O=S(=O)(Nc1ccc2ccccc2c1)c1ccccc1	33.3	17.5	3.4	i	29.8
